Some test systems named below: HCT-15 colon; HT29 colon; SNB-75 CNS; SNB-19 CNS; U251 CNS; PC-3 prostate; SK-MEL-5 melanoma; UACC-62 melanoma; SK-MEL-28 melanoma; SK-MEL-2 melanoma; EKVX NSCLC; SN12C renal; UO-31 renal; TK-10 renal; ACHN renal; CAKI-1 renal; A498 renal; CCRF-CEM leukemia; MOLT-4 leukemia; LOX IMVI melanoma.
Common to all, as to assay: NCI-60 one-dose screen, 48 h (100 = growth as untreated, 0 = no growth, -100 = all killed)
What all share (details): 10 µM unless noted

Compounds without any hit were thinned out: in the full panel of roughly 83,000, 20% have a hit.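 Step 1: grow cells in 96-well plates. Step 2: add test compound at a single concentration. Step 3: incubate 48 h. Step 4: record percent growth.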 Unmarked numbers belong to inactive results. The source made the active and inactive calls. How the source made its calls: active means growth percent below 10; inactive means the rest.

`O=C(Oc1ccccc1)c1cc(O)c(O)c(O)c1`: the growth in the test on HCT-15 colon was 39.8%; in the test on HT29 colon it was 85.7%; with SNB-75 CNS, 79.5%; with SNB-19 CNS it was 65.2%; in the test with U251 CNS it was 54.8%; with PC-3 prostate it was 70.4%. For the same compound, the growth is 58.4% with SK-MEL-5 melanoma; 31.3% in the test on UACC-62 melanoma; 89.9% in the test on SK-MEL-28 melanoma; 125% with SK-MEL-2 melanoma; 52.2% in the test with EKVX NSCLC; 66.1% with SN12C renal. For the same compound, the growth was 53.8% with UO-31 renal; 81% with TK-10 renal; 62.6% with ACHN renal; 33.6% with CAKI-1 renal; 87.3% in the test on A498 renal; 26.6% in the test on CCRF-CEM leukemia. Besides, the growth in the test with MOLT-4 leukemia is 62.5%.

For the compound `Cc1nn(-c2ccccc2)c(Oc2ccccc2)c1/C=N/NC(=O)Cn1c(=O)sc2ccccc21`, the growth was 56.7% in the test on HCT-15 colon; 46.8% with HT29 colon; 48.6% with SNB-75 CNS; 61.1% in the test with SNB-19 CNS; 51.3% in the test with U251 CNS; 44.5% with PC-3 prostate. The growth was -47.7% (active) in the test on SK-MEL-5 melanoma; 52.1% in the test with UACC-62 melanoma; 87.5% in the test on SK-MEL-28 melanoma; 42.6% in the test with SK-MEL-2 melanoma; 33.3% with EKVX NSCLC; 61.4% with SN12C renal. The growth in the test on UO-31 renal was 35%; in the test on TK-10 renal, 60.7%; in the test with ACHN renal, 47.2%; in the test with CAKI-1 renal, 33.4%; with A498 renal, 45.6%; in the test with CCRF-CEM leukemia, 49.9%. The growth in the test on MOLT-4 leukemia was 10.3%.

With `NC(=N\N=C/c1ccc(Cl)cc1Cl)/C(N)=N\N=C/c1ccc(Cl)cc1Cl`, the growth is 82.9% with HCT-15 colon; 52.5% in the test with HT29 colon; 8.06% (active) in the test on SNB-75 CNS; 69.8% in the test with SNB-19 CNS; 36.2% with U251 CNS; 89.2% in the test with PC-3 prostate. The growth was 108% in the test with SK-MEL-5 melanoma; 94.9% in the test with UACC-62 melanoma; 110% in the test on SK-MEL-28 melanoma; 63.7% in the test with SK-MEL-2 melanoma; 77.3% in the test on EKVX NSCLC; 67.7% in the test with SN12C renal. The growth with UO-31 renal was 49.8%; with TK-10 renal, 29.7%; in the test with ACHN renal, 17.4%; in the test with CAKI-1 renal it was 69.9%; in the test on A498 renal it was -2.93% (active); in the test with CCRF-CEM leukemia it was 3.15% (active). The growth in the test on MOLT-4 leukemia was 96.6%.

Regarding `COC(=O)[C@H](C)NC(=O)c1ccc(NC(=O)c2[nH]c(C)c(Cl)c2Cl)c(OCCN)c1`, the growth is 99.9% in the test with HCT-15 colon; 109% with HT29 colon; 98.6% in the test with SNB-75 CNS; 101% in the test with SNB-19 CNS; 110% in the test with U251 CNS; 98.5% with PC-3 prostate. Also, the growth in the test on SK-MEL-5 melanoma was 99.2%; in the test on UACC-62 melanoma, 103%; in the test with SK-MEL-28 melanoma, 110%; in the test on SK-MEL-2 melanoma, 121%; in the test on EKVX NSCLC it was 103%; in the test with SN12C renal, 97.5%. Further, the growth in the test with UO-31 renal was 98.2%; in the test with TK-10 renal, 112%; with ACHN renal it was 99%; in the test on CAKI-1 renal, 96%; in the test on A498 renal it was 88.9%; with CCRF-CEM leukemia, 97.8%. Moreover, the growth in the test on MOLT-4 leukemia was 91.2%.

`CN1CCN(Cc2ccc(NC(=O)c3cncc(C#Cc4c(N)ncc5cc(F)ccc45)c3)cc2C(F)(F)F)CC1`: the growth is -91.7% (active) with HCT-15 colon; -74.8% (active) with HT29 colon; 45.1% in the test with SNB-75 CNS; -94.9% (active) in the test on SNB-19 CNS; -97.5% (active) in the test on U251 CNS; 37.9% in the test on PC-3 prostate. The growth with SK-MEL-5 melanoma is -52.7% (active); in the test with UACC-62 melanoma, 29.4%; with SK-MEL-28 melanoma, -41.9% (active); in the test with SK-MEL-2 melanoma, -2.97% (active); in the test with EKVX NSCLC it was 69.6%; with SN12C renal, 41.7%. Further, the growth in the test on UO-31 renal is 14.6%; in the test with TK-10 renal, 67.4%; in the test on ACHN renal, 40.4%; with CAKI-1 renal it was 62%; in the test with A498 renal it was 73.6%; in the test on CCRF-CEM leukemia it was -13.6% (active). The growth in the test with MOLT-4 leukemia is -59.6% (active).

Take `Cc1nc2sc(C(=O)Nc3ccccc3)c(N)c2cc1C(O)c1ccccc1` (configuration not stated): the growth was 9.11% (active) with HCT-15 colon; 11.9% with HT29 colon; 36.9% in the test on SNB-75 CNS; 23.5% in the test with SNB-19 CNS; 16.9% with U251 CNS; 21.6% in the test on PC-3 prostate. Further, the growth is 34.6% in the test on UACC-62 melanoma; 26.9% with LOX IMVI melanoma; 65.7% in the test on SK-MEL-28 melanoma; 54.8% with SK-MEL-2 melanoma; 51.5% in the test with EKVX NSCLC; 25.4% in the test with SN12C renal. Further, the growth with UO-31 renal was 45.7%; in the test with TK-10 renal it was 59.3%; in the test with ACHN renal it was 34.4%; in the test with CAKI-1 renal it was 24.8%; with A498 renal it was -8.48% (active); with CCRF-CEM leukemia it was 6.36% (active). The growth with MOLT-4 leukemia is 15.1%.

Turning to `CC1(C)C2=C(C(=O)N1Cc1ccccc1)C(c1ccco1)N(C(=O)C1CCC1)CCN2` (configuration not stated), the growth in the test on HCT-15 colon was 109%; in the test on HT29 colon, 106%; in the test with SNB-75 CNS, 83.7%; in the test with SNB-19 CNS, 98.9%; in the test on U251 CNS, 100%; in the test on PC-3 prostate, 95.2%. For the same compound, the growth was 91.7% in the test with UACC-62 melanoma; 96.8% in the test on LOX IMVI melanoma; 115% in the test on SK-MEL-28 melanoma; 94.3% with SK-MEL-2 melanoma; 97.4% with EKVX NSCLC; 93.4% in the test with SN12C renal. Further, the growth with UO-31 renal was 90.5%; with TK-10 renal it was 93.9%; in the test with ACHN renal, 111%; with CAKI-1 renal, 91.9%; in the test with A498 renal it was 113%; in the test on CCRF-CEM leukemia, 105%. In addition, in the test with MOLT-4 leukemia, the growth is 102%.

For the compound `Cn1ncc(CC(=O)O)c1-n1nnc2cc(Cl)ccc2c1=O`, the growth is 107% with HCT-15 colon; 103% in the test with HT29 colon; 81.1% in the test on SNB-75 CNS; 96% in the test on SNB-19 CNS; 103% with U251 CNS; 103% in the test on PC-3 prostate. Moreover, the growth in the test on UACC-62 melanoma is 94.8%; in the test on LOX IMVI melanoma, 103%; in the test on SK-MEL-28 melanoma, 144%; in the test with SK-MEL-2 melanoma, 99.3%; in the test on EKVX NSCLC, 86%; in the test on SN12C renal it was 92.5%. For the same compound, the growth with UO-31 renal is 81.1%; with TK-10 renal, 90.7%; in the test on ACHN renal, 94.3%; in the test with CAKI-1 renal, 87.8%; in the test with A498 renal, 134%; in the test with CCRF-CEM leukemia, 98.1%. In addition, in the test with MOLT-4 leukemia, the growth is 100%.

These data come from PubChem BioAssay (NCI).
